The values that follow come from PubChem BioAssay (NCATS).

Values joined by “and” are separate entries in the source; they are usually repeats but may differ in a detail not shown here. Identical values can stand only once. Records with an inconclusive call do not appear. The source holds several records for some structures; these can differ, active in one and inactive in another. Active and inactive are the calls of the source. Calls follow the shape of the dose curve; as a rule, active = well fitted curve in the direction sought with a large enough effect; inconclusive = small, poorly fitted or top-dose-only effect, or another doubt; inactive = no such curve, though single readings can be large; an effect the other way counts as inactive or inconclusive.

Assay [1] is described as follows: Viability qHTS for spleen associated tyrosine kinase inhibitor (SYKi) naive MV4-11 cells (AID 1963823). Also: nearly all actives have a fitted effect of over 40% in size. Summed up:
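SYKi-naive MV4-11 AML cells, 500 per well, were exposed to library compounds for 72 hr at 37 C, 5% CO2. Viability was then read by CellTiter-Glo luminescence after 10 min at room temperature.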
For orientation: qHTS replaces the single test concentration by a dilution series.

A short description of assay [2]: Viability qHTS for spleen associated tyrosine kinase inhibitor (SYKi) drug resistant MV4-11 cells (AID 1963824). Also: nearly all actives have a fitted effect of over 35% in size. The essentials:
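CellTiter-Glo luminescence, read 10 min after reagent addition, reports viability after a 72 hr compound exposure. Cells are an MV4-11 line made resistant to SYK inhibition, seeded at 500 per well onto compound-containing plates.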

The nature of assay [3]: Quantitative highthroughput screen to assess conditional lethalithy of NOMO1 cells grown in RPMI1640 with untreated serum (RPMI+s) (AID 1963876). Also: nearly all actives have a fitted effect of over 35% in size.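 As to Viability: 100% = DMSO wells and 0% = empty wells without cells.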 The essentials:
(§1)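 Each medium arm—HPLM with 10% dialyzed FBS, or RPMI1640 with 5 mM glucose and 10% untreated or dialyzed FBS—was screened against an 11-point, 3-fold compound titration for 48 h at 37 °C, with CellTiter-Glo luminescence as endpoint.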

The nature of assay [4]: Quantitative highthroughput screen to assess conditional lethalithy of NOMO1 cells grown in Human Plasma-Like Medium with dialyzed fetal bovine serum (HPLM+ds) (AID 1963878). Also: nearly all actives have a fitted effect of over 35% in size.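 As to Viability: 100% = DMSO wells and 0% = empty wells on each plate.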 The essentials:
as §1

Assay [5] is described as follows: Quantitative highthroughput screen to assess conditional lethalithy of P12 Ichikawa cells grown in Human Plasma-Like Medium with dialyzed fetal bovine serum (HPLM+ds) (AID 1963879). Also: nearly all actives have a fitted effect of over 35% in size. As to Viability: series mostly up to about 46 µM. Conditions: Potency: viability. The essentials:
as §1

Assay [6] can be described thus: Quantitative highthroughput screen to assess conditional lethalithy of P12 Ichikawa cells grown in RPMI1640 with dialyzed fetal bovine serum (RPMI+ds) (AID 1963880). Also: nearly all actives have a fitted effect of over 35% in size.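 As to Viability: 100% = DMSO wells and 0% = empty wells on each plate.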 Conditions: Potency: P12-Ichikawa viability. The essentials:
as §1

A short description of assay [7]: Quantitative highthroughput screen to assess conditional lethalithy of P12 Ichikawa cells grown in RPMI1640 with untreated serum (RPMI+s) (AID 1963881). Also: nearly all actives have a fitted effect of over 35% in size.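 As to Viability: series mostly up to about 46 µM; 100% = DMSO wells and 0% = empty wells without cells.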 Conditions: Potency: viability. Summed up:
as §1

A short description of assay [8]: Quantitative highthroughput screen to assess conditional lethalithy of SEM cells grown in Human Plasma-Like Medium with dialyzed fetal bovine serum (HPLM+ds) (AID 1963882). Also: nearly all actives have a fitted effect of over 35% in size. As to Viability: series mostly up to about 46 µM. The essentials:
as §1

The nature of assay [9]: Quantitative highthroughput screen to assess conditional lethalithy of SEM cells grown in RPMI1640 with unreated serum (RPMI+s) (AID 1963883). Also: nearly all actives have a fitted effect of over 35% in size.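 As to Viability: 100% = DMSO wells and 0% = empty wells without cells.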 The essentials: as §1
Assay [10] is described as follows: Quantitative highthroughput screen to assess conditional lethalithy of SEM cells grown in RPMI1640 with dialyzed fetal bovine serum (RPMI+ds) (AID 1963884). Also: nearly all actives have a fitted effect of over 35% in size.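 As to Viability: series mostly up to about 46 µM; 100% = DMSO control wells and 0% = empty wells without cells.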 Summed up: as §1
The nature of assay [11]: Cellular viability qHTS for adrenocortical cancer (ACC) cell line SW-13 (AID 1963989). Also: nearly all actives have a fitted effect of over 65% in size.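 As to activity (max response): cells grown in serum-free medium with ITS supplement; % is scaled to controls: 0 for no effect and ±100 for the full control effect.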 Conditions: SW-13 ACC cells viability, CellTiter-Glo, 48 h; activity (max response): stronger effect = lower value. The essentials:
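48 h treatment, SW-13 in ITS/DMEM serum-free; doses up to 46 uM; readout CellTiter-Glo luminescence; curve fit four-parameter logistic.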

A short description of assay [12]: Cellular viability qHTS for adrenocortical cancer (ACC) cell line NCI-H295R (AID 1963990). Also: nearly all actives have a fitted effect of over 60% in size. The essentials: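 Compound titrations (up to 46 uM final) are applied to NCI-H295R cultures for 48 h at 37C. Viable cell number is estimated by CellTiter-Glo signal, normalised to DMSO and doxorubicin controls.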
Assay [13] in a line: Quantitative highthroughput screen to assess conditional lethalithy of NOMO1 cells grown in RPMI1640 with dialyzed fetal bovine serum (RPMI+ds) (AID 1963877). Also: nearly all actives have a fitted effect of over 30% in size.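 As to Viability: series mostly up to about 46 µM; 100% = DMSO control wells and 0% = empty wells.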 Summed up:
as §1
Potency is read from the fitted curve at half-maximal effect.

On to `Cc1ccccc1N1C(=O)c2cc(S(N)(=O)=O)c(Cl)cc2NC1C` (stereo unspecified), for which the Potency result in assay [1], in assay [2], in assay [3], in assay [4], in assay [5] and in assay [6] was “inactive” throughout. Also, the Potency result in assay [7], in assay [8], in assay [9], in assay [10] and in [12] was “inactive” in each case. The activity (max response) in assay [11] is 17.3% (inactive).
On to `CCOC(=O)Nc1ccc(NCc2ccc(F)cc2)nc1N`, for which the Potency is 14.8 µM (active) in assay [1] and 16.6 µM (active) in assay [2]. In addition, the Potency result in assay [3], in [4], in assay [5], in assay [6], in [7] and in assay [8] was “inactive” throughout. Further, the Potency result in [10] and in assay [12] was “inactive” each time. Also, the activity (max response) in assay [11] was -9.42% (inactive).
On to `c1cc(-c2cnn3cc(-c4ccc(OCCN5CCCCC5)cc4)cnc23)ccn1`, for which the Potency was 0.0206 µM (active) in assay [1]; 20.6 nM (active) and 20.9 nM (active) in assay [2]; 11.2 µM (active) in assay [11]; 12.6 µM (active) in assay [12]. Besides, the Potency entry in assay [3], in assay [13], in assay [6], in assay [8], in assay [9] and in assay [10] was “inactive” in each case.
Turning to `CCCCCCNC(=O)n1cc(F)c(=O)[nH]c1=O`, the Potency is 1.05 µM (active) in assay [1], 0.934 µM (active) in assay [2], 9.35 µM (active) in assay [13] and 16.6 µM (active) in [9]. Besides, the Potency result in assay [3], in assay [8] and in assay [12] was “inactive” each time. Also, the activity (max response) in assay [11] is 8.7% (inactive) and -4.78% (inactive).
In the case of `O=C1Cc2cc(CCN3CCN(c4nsc5ccccc45)CC3)c(Cl)cc2N1`, the Potency is 11.9 µM (active) and 9.2 µM (active) in assay [1]; 3.35 µM (active) and 4.11 µM (active) in [2]. The Potency result in assay [3], in [13], in assay [6], in assay [7], in assay [8] and in [10] was “inactive” each time.
With `COc1ccc2c(c1)c(CC(=O)O)c(C)n2C(=O)c1ccc(Cl)cc1`, the Potency result in assay [1], in assay [2], in assay [3], in [13], in assay [5] and in [6] was “inactive” each time. For the same compound, the Potency result in assay [9], in [10] and in assay [12] was “inactive” throughout. Further, in assay [11], the activity (max response) is -9.65% (inactive) and -2.21% (inactive).
For the compound `NC(=O)c1ccc2nc(-c3ccc(Oc4ccc(Cl)cc4)cc3)[nH]c2c1`, the Potency is 5.17 µM (active) in assay [1]; 2.95 µM (active) and 8.2 µM (active) in [2]; 28.2 µM (active) in assay [11]; 25.1 µM (active) in [12]. The Potency result in assay [3], in assay [13], in assay [5] and in assay [6] was “inactive” each time.
For the compound `Cc1ccc(S(=O)(=O)N[C@@H](Cc2ccccc2)C(=O)CCl)cc1`, the Potency was 9.34 µM (active) in [1], 8.33 µM (active) in assay [2] and 22.4 µM (active) in assay [12]. In addition, the Potency entry in assay [3] and in assay [13] was “inactive” in each case.
In the case of `CCN(CC)C(=S)SSC(=S)N(CC)CC`, the Potency was 1.57 µM (active) in [1]; 1.4 µM (active) and 5.31 µM (active) and 833 nM (active) in [2]; 2.96 µM (active) in assay [3]; 2.96 µM (active) in assay [13]; 2.96 µM (active) in assay [6]; 2.96 µM (active) in assay [7]. Also, the Potency in assay [8] was 0.833 µM (active); in [9] it was 1.05 µM (active); in assay [10], 0.662 µM (active); in [11], 16.4 µM (active) and 25.1 µM (active).
For the compound `Cc1cc2cc3c(C)cc(=O)oc3c(C)c2o1`, the Potency result in assay [1], in assay [2], in assay [3], in assay [4], in assay [5] and in assay [6] was “inactive” in each case. Moreover, the Potency result in assay [7], in assay [8], in [9], in [10] and in assay [12] was “inactive” in each case. The activity (max response) in [11] is 0.204% (inactive) and 7.11% (inactive).
In the case of `NC(=O)NO`, the Potency entry in assay [1], in assay [2] and in assay [12] was “inactive” in each case. Moreover, the Potency was 4.69 µM (active) in assay [3]; 2.96 µM (active) in assay [4]; 9.35 µM (active) in [5]; 9.35 µM (active) in [6]; 16.6 µM (active) in [7]; 3.72 µM (active) in assay [8]. The Potency in [9] and in assay [10] was 4.18 µM (active) in each case. In [11], the activity (max response) was 10.6% (inactive) and 4% (inactive).
Turning to `COc1cc(Nc2nc3ccccc3nc2NS(=O)(=O)c2ccc(NC(=O)c3ccc(C)c(OC)c3)cc2)cc(OC)c1`, the Potency in assay [1] is 18.6 µM (active); in assay [2] it was 18.6 µM (active); in [13], 7.43 µM (active); in assay [5], 5.9 µM (active); in [6], 14.8 µM (active). Also, the Potency entry in assay [3] and in [12] was “inactive” each time. In assay [11], the activity (max response) was 11.3% (inactive).
On to `CC(=O)Oc1ccccc1C(=O)O`, for which the Potency result in [1], in [2], in [3], in assay [4], in [5] and in [6] was “inactive” throughout. Also, the Potency entry in assay [7], in assay [9], in [10] and in assay [12] was “inactive” throughout. Further, in assay [11], the activity (max response) is 9.69% (inactive) and -6.24% (inactive).
As to `CC(C)(C)C(=O)Oc1ccc2c(c1)nc(NC(=O)c1cccc([N+](=O)[O-])c1)n2CCCO`, the figures for the Potency in assay [1] and in [2] were 4.68 µM (active) and 9.34 µM (active), respectively. Besides, the Potency entry in assay [3], in [4], in [5], in assay [6], in [7] and in assay [8] was “inactive” throughout. Besides, the Potency result in assay [9], in [10] and in assay [12] was “inactive” each time. Besides, the activity (max response) in [11] was -24.3% (inactive).
Consider `COc1cc(F)c(F)c(Nc2ccc(I)cc2F)c1NS(=O)(=O)C1(C[C@H](O)CO)CC1`, for which the Potency in assay [1] was 0.332 µM (active); in assay [2], 0.525 µM (active); in assay [9] it was 20.9 µM (active); in assay [11], 14.1 µM (active); in assay [12] it was 20 µM (active). Moreover, the Potency entry in assay [3] and in assay [13] was “inactive” throughout.
As for `COc1ccc(C(=O)CC(=O)c2ccc(C(C)(C)C)cc2)cc1`, the Potency result is “inactive and 14.8 µM (active)” in assay [1]; “inactive and 16.6 µM (active)” in [2]. Moreover, the Potency result in assay [3], in assay [4], in assay [5], in assay [6], in assay [7] and in assay [8] was “inactive” throughout. Moreover, the Potency entry in [9], in [10] and in assay [12] was “inactive” each time. The activity (max response) in assay [11] was 8.41% (inactive) and -10.7% (inactive).
